Test results as given in PMC7862700, “An all-to-all approach to the identification of sequence-specific readers for epigenetic DNA modifications on cytosine”.

How the values were obtained:
Assay in all cases: DAPPL (digital affinity profiling via proximity ligation, sequencing); 10 mM Tris-HCl pH 7.5, 50 mM NaCl, 1 mM DTT, 4% glycerol, room temperature, 30 min; GST-TFs on glutathione beads, 16-mer random dsDNA library, 0.1% formaldehyde crosslink after washing; high values mean tight binding
FLI1 = molecular target: T1, FLI1 (Homo sapiens, UniProt Q01543 1-452); settings: protein: recombinant; tags: N-terminal GST; dsDNA, one strand shown
T1 sequence: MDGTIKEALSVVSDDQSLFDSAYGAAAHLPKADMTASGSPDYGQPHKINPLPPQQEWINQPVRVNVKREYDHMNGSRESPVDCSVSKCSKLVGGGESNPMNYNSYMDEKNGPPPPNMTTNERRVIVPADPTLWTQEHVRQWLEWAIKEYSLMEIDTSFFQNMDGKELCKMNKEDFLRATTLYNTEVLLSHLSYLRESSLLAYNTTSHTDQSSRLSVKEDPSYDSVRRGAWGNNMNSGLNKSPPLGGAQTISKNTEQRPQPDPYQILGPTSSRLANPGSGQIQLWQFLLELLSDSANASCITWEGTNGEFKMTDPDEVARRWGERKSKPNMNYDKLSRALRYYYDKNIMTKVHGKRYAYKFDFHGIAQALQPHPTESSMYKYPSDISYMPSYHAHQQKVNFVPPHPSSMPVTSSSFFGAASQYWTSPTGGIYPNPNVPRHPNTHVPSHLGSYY
Method in brief: (§1)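 A tag-only sample was pooled with DNA-barcoded human transcription factors that had been expressed in yeast as GST fusions and captured on glutathione beads. The pools were incubated for 30 min at room temperature with 200 nmole of a random double-stranded 16-mer DNA library in Tris/NaCl/DTT/glycerol buffer, then washed, crosslinked with 0.1% formaldehyde, proximity-ligated (BsaI/T4 ligase, 1 h, 37 °C), PCR-amplified and sequenced on an Illumina NextSeq500. Binding signal is each hexamer's read frequency for a factor divided by its frequency for the tag-only sample.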

ELK1 = molecular target: T2, ELK1 (Homo sapiens, UniProt P19419 1-428); settings: protein: recombinant; tags: N-terminal GST; dsDNA, one strand shown
T2 sequence: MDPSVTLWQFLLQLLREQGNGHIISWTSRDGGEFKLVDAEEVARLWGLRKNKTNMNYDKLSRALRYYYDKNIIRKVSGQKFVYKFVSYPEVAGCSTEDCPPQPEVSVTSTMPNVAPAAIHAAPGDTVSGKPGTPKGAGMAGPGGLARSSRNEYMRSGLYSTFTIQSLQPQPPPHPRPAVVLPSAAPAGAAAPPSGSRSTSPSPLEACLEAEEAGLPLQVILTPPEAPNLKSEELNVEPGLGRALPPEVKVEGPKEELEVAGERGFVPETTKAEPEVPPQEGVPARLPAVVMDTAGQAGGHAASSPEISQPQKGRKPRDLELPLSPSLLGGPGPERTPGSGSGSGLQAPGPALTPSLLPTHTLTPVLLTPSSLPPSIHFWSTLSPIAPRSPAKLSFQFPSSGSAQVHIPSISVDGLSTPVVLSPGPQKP
Method in brief: as §1

GABPA = molecular target: T3, GABPA (Homo sapiens, UniProt Q06546 1-454); settings: protein: recombinant; tags: N-terminal GST; dsDNA, one strand shown
T3 sequence: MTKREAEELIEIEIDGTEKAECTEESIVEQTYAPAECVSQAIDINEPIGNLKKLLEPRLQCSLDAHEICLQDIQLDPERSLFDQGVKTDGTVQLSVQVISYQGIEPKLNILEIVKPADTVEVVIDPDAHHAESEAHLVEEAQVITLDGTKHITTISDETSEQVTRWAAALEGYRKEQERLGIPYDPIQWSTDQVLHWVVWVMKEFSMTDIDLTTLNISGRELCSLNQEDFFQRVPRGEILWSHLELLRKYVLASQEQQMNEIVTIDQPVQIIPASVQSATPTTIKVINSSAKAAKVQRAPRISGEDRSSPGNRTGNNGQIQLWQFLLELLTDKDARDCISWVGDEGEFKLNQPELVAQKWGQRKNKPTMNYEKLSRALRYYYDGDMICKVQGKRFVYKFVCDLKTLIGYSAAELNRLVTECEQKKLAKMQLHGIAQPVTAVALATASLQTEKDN
Method in brief: as §1

ERG = molecular target: T4, ERG (Homo sapiens, UniProt P11308 1-479); settings: protein: recombinant; tags: N-terminal GST; dsDNA, one strand shown
T4 sequence: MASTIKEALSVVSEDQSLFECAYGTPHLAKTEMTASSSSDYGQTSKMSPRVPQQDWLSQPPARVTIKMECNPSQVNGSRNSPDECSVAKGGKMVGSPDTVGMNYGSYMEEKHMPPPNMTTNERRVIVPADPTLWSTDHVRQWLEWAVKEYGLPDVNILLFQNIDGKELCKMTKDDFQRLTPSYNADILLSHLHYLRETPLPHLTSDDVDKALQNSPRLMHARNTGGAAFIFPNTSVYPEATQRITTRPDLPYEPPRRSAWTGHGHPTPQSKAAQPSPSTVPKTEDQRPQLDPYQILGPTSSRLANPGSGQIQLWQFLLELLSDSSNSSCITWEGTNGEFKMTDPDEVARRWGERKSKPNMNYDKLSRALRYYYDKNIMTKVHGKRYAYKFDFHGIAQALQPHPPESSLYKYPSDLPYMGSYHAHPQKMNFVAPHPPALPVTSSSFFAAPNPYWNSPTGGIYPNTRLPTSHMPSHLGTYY
Method in brief: as §1

ELF1 = ELF1 (Homo sapiens, UniProt P32519 1-619); settings: protein: recombinant; tags: N-terminal GST; dsDNA, one strand shown
Method in brief: as §1

EHF = molecular target: T5, EHF (Homo sapiens, UniProt Q9NZC4 1-300); settings: protein: recombinant; tags: N-terminal GST; dsDNA, one strand shown
T5 sequence: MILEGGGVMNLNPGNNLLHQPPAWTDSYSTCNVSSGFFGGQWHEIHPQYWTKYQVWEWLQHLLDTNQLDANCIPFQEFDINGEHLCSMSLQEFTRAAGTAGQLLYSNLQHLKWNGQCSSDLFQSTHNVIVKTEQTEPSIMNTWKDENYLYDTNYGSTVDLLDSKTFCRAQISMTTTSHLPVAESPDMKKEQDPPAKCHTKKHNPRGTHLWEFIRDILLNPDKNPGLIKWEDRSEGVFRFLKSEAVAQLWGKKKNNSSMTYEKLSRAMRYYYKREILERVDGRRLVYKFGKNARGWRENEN
Method in brief: as §1

SPI1 = SPI1 (Homo sapiens, UniProt P17947 1-270); settings: protein: recombinant; tags: N-terminal GST; dsDNA, one strand shown
Method in brief: as §1

SPIB = SPIB (Homo sapiens, UniProt Q01892 1-262); settings: protein: recombinant; tags: N-terminal GST; dsDNA, one strand shown
Method in brief: as §1

ELK3 = molecular target: T6, ELK3 (Homo sapiens, UniProt P41970 1-407); settings: protein: recombinant; tags: N-terminal GST; dsDNA, one strand shown
T6 sequence: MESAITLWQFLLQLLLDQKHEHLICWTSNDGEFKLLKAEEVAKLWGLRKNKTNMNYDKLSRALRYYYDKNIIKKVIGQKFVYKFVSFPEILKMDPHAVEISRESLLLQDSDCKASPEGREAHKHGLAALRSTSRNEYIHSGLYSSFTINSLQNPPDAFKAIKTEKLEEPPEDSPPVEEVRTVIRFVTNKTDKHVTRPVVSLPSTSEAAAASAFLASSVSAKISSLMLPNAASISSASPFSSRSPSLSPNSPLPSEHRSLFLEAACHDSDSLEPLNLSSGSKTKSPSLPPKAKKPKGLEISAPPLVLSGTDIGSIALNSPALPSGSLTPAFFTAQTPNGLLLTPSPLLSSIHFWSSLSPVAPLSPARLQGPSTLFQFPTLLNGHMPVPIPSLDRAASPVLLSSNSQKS
Method in brief: as §1

FEV = molecular target: T7, FEV (Homo sapiens, UniProt Q99581 1-238); settings: protein: recombinant; tags: N-terminal GST; dsDNA, one strand shown
T7 sequence: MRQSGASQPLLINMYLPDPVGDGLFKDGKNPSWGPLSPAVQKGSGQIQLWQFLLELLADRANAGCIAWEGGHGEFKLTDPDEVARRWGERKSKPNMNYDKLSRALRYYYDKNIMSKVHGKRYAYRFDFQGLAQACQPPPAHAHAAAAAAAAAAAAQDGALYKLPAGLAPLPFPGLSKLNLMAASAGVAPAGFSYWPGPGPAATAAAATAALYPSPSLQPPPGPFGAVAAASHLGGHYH
Method in brief: as §1

ETV5 = ETV5 (Homo sapiens, UniProt P41161 1-510); settings: protein: recombinant; tags: N-terminal GST; dsDNA, one strand shown
Method in brief: as §1

HSF1 = HSF1 (Homo sapiens, UniProt Q00613 1-529); settings: protein: recombinant; tags: N-terminal GST; chain copies: 3; dsDNA, one strand shown
Method in brief: as §1

SPIC = molecular target: T8, SPIC (Homo sapiens, UniProt Q8N5J4 1-248); settings: protein: recombinant; tags: N-terminal GST; dsDNA, one strand shown
T8 sequence: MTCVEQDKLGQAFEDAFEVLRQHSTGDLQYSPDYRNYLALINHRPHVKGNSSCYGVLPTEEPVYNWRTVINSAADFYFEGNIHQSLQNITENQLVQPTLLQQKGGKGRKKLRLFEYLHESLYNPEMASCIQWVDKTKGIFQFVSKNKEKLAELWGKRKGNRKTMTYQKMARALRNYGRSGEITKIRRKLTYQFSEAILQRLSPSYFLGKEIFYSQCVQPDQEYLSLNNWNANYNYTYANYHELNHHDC
Method in brief: as §1

ELF4 = ELF4 (Homo sapiens, UniProt Q99607 1-663); settings: protein: recombinant; tags: N-terminal GST; dsDNA, one strand shown
Method in brief: as §1

ELK4 = molecular target: T9, ELK4 (Homo sapiens, UniProt P28324-2 1-405); settings: protein: recombinant; tags: N-terminal GST; dsDNA, one strand shown
T9 sequence: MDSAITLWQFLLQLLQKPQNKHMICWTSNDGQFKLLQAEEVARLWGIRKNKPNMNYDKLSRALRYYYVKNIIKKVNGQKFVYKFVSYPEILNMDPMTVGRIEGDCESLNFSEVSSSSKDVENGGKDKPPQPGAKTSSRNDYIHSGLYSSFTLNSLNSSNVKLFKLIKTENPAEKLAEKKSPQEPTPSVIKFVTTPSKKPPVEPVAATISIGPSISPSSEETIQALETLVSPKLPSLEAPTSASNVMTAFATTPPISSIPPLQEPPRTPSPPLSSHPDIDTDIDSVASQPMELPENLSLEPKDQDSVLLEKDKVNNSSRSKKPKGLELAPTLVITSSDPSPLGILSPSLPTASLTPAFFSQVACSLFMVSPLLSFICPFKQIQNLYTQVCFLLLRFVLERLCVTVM
Method in brief: as §1

ETV2 = molecular target: T10, ETV2 (Homo sapiens, UniProt O00321 1-342); settings: protein: recombinant; tags: N-terminal GST; dsDNA, one strand shown
T10 sequence: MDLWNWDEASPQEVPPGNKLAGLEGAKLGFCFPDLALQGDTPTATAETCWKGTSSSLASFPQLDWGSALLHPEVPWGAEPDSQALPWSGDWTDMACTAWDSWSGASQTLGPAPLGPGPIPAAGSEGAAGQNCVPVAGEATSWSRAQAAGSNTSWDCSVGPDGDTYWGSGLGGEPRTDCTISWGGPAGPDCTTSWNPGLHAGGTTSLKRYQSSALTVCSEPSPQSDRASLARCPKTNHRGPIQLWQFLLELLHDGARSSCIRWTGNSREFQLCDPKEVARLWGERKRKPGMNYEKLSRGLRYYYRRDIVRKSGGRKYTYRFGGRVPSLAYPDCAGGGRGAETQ
Method in brief: as §1

ELF3 = molecular target: T11, ELF3 (Homo sapiens, UniProt P78545 1-371); settings: protein: recombinant; tags: N-terminal GST; dsDNA, one strand shown
T11 sequence: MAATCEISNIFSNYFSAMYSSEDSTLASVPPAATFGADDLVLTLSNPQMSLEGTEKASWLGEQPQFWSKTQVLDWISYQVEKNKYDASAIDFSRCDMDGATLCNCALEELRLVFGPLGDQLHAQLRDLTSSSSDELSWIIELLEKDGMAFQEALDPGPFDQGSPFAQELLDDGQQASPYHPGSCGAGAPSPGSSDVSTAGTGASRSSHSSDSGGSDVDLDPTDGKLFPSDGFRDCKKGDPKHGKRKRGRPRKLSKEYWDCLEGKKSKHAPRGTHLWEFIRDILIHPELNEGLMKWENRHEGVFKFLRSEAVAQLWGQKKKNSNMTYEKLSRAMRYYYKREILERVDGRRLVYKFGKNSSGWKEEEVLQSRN
Method in brief: as §1

CRX = CRX (Homo sapiens, UniProt O43186 1-299); settings: protein: recombinant; tags: N-terminal GST; dsDNA, one strand shown
Method in brief: as §1

ETV1 = ETV1 (Homo sapiens, UniProt P50549 1-477); settings: protein: recombinant; tags: N-terminal GST; dsDNA, one strand shown
Method in brief: as §1

Sequence of CRX (O43186 whole entry): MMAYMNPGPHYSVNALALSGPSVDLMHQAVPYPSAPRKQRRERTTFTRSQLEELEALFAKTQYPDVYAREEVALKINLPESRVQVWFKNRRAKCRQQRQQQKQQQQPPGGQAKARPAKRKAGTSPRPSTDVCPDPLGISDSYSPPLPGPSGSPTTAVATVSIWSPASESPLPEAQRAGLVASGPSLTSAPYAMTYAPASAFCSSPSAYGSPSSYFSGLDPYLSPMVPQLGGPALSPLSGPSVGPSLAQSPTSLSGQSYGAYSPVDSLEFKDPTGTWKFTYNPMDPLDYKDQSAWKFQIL
Sequence of ELF1 (P32519 whole entry): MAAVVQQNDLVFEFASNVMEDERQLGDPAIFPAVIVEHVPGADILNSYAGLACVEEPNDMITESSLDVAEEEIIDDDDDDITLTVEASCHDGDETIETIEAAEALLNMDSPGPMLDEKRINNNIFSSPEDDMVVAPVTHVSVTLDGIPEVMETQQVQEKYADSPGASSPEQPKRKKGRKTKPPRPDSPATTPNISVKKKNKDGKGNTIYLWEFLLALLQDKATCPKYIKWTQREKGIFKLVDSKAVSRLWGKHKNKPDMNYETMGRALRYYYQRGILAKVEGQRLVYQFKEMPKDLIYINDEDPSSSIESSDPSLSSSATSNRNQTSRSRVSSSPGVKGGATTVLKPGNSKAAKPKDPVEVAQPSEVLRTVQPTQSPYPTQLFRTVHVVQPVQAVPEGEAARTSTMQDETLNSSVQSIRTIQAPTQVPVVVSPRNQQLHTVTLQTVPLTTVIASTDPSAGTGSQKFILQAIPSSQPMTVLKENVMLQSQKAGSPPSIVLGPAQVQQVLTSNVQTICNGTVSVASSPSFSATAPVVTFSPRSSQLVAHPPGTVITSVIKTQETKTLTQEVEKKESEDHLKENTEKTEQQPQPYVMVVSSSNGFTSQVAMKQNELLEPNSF
Sequence of SPIB (Q01892 whole entry): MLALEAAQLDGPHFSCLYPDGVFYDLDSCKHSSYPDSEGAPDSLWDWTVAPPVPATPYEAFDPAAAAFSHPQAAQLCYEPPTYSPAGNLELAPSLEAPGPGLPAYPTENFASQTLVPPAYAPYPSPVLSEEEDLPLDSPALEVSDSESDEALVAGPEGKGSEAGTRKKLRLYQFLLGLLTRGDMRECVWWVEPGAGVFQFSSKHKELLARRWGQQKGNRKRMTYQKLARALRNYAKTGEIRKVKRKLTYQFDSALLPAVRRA
Sequence of ETV5 (P41161 whole entry): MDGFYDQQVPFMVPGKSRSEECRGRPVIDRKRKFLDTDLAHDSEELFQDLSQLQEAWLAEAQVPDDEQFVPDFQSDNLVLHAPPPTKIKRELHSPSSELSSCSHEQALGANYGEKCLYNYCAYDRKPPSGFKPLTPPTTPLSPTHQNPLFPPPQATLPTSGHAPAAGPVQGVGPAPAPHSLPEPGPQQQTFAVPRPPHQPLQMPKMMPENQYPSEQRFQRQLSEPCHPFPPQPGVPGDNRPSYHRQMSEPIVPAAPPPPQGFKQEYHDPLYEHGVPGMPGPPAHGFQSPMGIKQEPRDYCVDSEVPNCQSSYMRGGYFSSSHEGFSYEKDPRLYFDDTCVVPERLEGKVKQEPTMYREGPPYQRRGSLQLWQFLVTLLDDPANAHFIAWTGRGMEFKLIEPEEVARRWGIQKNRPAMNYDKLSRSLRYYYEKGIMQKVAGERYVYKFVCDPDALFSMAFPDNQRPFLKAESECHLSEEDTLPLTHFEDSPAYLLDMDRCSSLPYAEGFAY
Sequence of ELF4 (Q99607 whole entry): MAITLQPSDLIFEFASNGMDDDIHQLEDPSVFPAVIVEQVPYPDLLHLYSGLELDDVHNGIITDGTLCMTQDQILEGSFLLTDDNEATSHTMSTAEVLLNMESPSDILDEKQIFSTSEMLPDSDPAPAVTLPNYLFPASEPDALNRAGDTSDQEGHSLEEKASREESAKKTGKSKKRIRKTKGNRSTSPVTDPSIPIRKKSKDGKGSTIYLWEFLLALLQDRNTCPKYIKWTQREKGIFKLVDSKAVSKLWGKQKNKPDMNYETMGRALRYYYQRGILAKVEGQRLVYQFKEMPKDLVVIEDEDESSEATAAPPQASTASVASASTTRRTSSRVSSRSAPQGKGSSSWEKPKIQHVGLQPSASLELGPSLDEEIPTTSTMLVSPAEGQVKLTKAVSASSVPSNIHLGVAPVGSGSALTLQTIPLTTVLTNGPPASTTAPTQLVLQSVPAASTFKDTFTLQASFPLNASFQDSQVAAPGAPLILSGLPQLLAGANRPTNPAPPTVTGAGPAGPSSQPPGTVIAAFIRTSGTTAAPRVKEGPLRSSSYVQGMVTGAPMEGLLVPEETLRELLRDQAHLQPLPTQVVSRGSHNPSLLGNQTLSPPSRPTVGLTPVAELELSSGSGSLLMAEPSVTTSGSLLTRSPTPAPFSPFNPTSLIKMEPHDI
Sequence of ETV1 (P50549 whole entry): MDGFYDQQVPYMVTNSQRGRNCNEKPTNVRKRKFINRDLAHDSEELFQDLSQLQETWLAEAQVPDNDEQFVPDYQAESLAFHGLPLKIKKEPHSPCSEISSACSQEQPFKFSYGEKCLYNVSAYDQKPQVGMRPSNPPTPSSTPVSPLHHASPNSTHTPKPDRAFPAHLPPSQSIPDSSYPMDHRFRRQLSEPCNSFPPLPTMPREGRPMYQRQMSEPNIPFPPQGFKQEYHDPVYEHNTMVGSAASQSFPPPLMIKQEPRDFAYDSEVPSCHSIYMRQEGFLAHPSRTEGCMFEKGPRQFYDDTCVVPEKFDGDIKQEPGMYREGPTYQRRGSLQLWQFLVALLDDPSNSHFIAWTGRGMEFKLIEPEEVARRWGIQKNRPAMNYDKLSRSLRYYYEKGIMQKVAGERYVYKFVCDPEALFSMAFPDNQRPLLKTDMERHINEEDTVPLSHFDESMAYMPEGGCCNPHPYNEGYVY
Sequence of HSF1 (Q00613 whole entry): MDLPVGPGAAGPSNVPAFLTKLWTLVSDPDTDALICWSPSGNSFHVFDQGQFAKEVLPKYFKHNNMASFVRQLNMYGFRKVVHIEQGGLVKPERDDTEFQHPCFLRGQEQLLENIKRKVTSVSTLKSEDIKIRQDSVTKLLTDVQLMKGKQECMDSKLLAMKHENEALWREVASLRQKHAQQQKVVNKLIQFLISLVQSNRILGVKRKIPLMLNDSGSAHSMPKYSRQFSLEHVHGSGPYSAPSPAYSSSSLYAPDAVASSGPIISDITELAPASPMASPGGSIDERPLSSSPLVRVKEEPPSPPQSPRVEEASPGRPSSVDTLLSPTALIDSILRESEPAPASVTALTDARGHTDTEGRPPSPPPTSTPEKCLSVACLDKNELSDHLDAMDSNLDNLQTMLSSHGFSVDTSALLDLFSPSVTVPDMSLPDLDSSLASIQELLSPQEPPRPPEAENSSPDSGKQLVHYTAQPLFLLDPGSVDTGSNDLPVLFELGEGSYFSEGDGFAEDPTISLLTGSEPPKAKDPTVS

Q: Which binding signal (FLI1) does the source give for TTCGCT here?
A: 1.19 fold enrichment (6-mer frequency, TF over GST control)

Q: What about the binding signal (ELK1) of the same sequence?
A: 1.17 fold enrichment (6-mer frequency, TF over GST control)

Q: What about the binding signal (GABPA) of the same sequence?
A: 1.32 fold enrichment (6-mer frequency, TF over GST control)

Q: What about the binding signal (ERG) of the same sequence?
A: 1.28 fold enrichment (6-mer frequency, TF over GST control)

Q: What about the binding signal (ELF1) of the same sequence?
A: 1.18 fold enrichment (6-mer frequency, TF over GST control)

Q: What about the binding signal (EHF) of the same sequence?
A: 1.07 fold enrichment (6-mer frequency, TF over GST control)

Q: And the binding signal (SPI1)?
A: 1.16 fold enrichment (6-mer frequency, TF over GST control)

Q: What about the binding signal (SPIB) of the same sequence?
A: 1.47 fold enrichment (6-mer frequency, TF over GST control)

Q: What about the binding signal (ELK3) of the same sequence?
A: 1.45 fold enrichment (6-mer frequency, TF over GST control)

Q: What about the binding signal (FEV) of the same sequence?
A: 1.2 fold enrichment (6-mer frequency, TF over GST control)

Q: And the binding signal (ETV5)?
A: 1.24 fold enrichment (6-mer frequency, TF over GST control)

Q: What about the binding signal (HSF1) of the same sequence?
A: 1.29 fold enrichment (6-mer frequency, TF over GST control)

Q: What about the binding signal (SPIC) of the same sequence?
A: 1.08 fold enrichment (6-mer frequency, TF over GST control)

Q: And the binding signal (ELF4)?
A: 1.36 fold enrichment (6-mer frequency, TF over GST control)

Q: What about the binding signal (ELK4) of the same sequence?
A: 1.29 fold enrichment (6-mer frequency, TF over GST control)

Q: And the binding signal (ETV2)?
A: 1.49 fold enrichment (6-mer frequency, TF over GST control)

Q: And the binding signal (ELF3)?
A: 1.26 fold enrichment (6-mer frequency, TF over GST control)

Q: What about the binding signal (CRX) of the same sequence?
A: 1.13 fold enrichment (6-mer frequency, TF over GST control)

Q: What about the binding signal (ETV1) of the same sequence?
A: 1.27 fold enrichment (6-mer frequency, TF over GST control)
